High-throughput results: PubChem BioAssay, several laboratories
GDH-TPI counter-1 – GDH-TPI coupling enzyme inhibitors, primary screen, artefact control for M. tuberculosis FBA inhibitor project, biochemical, absorbance, full deck; GDH-TPI coupled enzyme counterscreen, NADH absorbance; inhibition, % at 4.8 µM; 360,000 tested, 1.2% active; AID 588335, 2011; in the data active = inhibition above about 30%;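 also: 0% = DMSO wells and 100% = wells lacking the enzyme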
Mtb FBA inh – Mtb FBA enzyme inhibitors, primary screen, biochemical, fluorescence, strain H37Rv | Fructose-bisphosphate aldolase (Mycobacterium tuberculosis (strain ATCC 25618 / H37Rv)), … | purified M. tuberculosis FBA, fluorescence read-out | inhibition, % at 1 µM | 360,000 tested, 2.3% active | AID 588726, 2011;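 also: 0% = vehicle and 100% = reference inhibitor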
Target sequence (P9WQA3 whole entry, looked up): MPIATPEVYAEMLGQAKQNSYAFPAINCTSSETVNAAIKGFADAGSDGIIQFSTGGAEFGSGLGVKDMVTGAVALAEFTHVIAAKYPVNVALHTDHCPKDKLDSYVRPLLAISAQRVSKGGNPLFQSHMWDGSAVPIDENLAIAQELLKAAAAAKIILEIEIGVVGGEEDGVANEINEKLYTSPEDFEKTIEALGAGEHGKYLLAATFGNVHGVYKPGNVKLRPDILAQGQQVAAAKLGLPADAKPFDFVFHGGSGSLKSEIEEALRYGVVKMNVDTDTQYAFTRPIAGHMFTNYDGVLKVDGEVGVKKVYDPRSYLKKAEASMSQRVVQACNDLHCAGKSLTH
Mtb BioA inh – M. tuberculosis BioA enzyme inhibitors, primary screen, biochemical, plate reader, single point, HTS; 360,000 tested, 0.096% active; AID 602481, 2012; 7,8-diaminopelargonic acid synthase BioA (Mycobacterium tuberculosis); purified M. tuberculosis BioA enzyme; inhibition, % at 9.99 µM; in the data active = inhibition above about 40%
BH1578 lux ind – inducers of Vibrio cholerae quorum light production without autoinducers, primary screen, BH1578 luxS cqsA deficient, single point | V. cholerae BH1578 lux reporter, luminescence, 6 h | activation, % at 18.7 µM | 350,000 tested, 0.16% active; in the data active = activation mostly above about 9.7%, no sharp cut-off
Mtb FBA confirm – M. tuberculosis aldolase blockers, biochemical, fluorescence, strain H37Rv, confirmation. inhibition, % at 1 µM. shares compounds with Mtb FBA inh. purified M. tuberculosis FBA, fluorescence read-out. 5,600 tested, 78% active. AID 651616, 2012;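 also: 0% = vehicle wells and 100% = reference inhibitor wells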
GDH-TPI counter-2 – GDH-TPI coupling enzyme inhibitors, artefact control for M. tuberculosis FBA inhibitor project, biochemical, fluorescence, high throughput; shares compounds with Mtb FBA inh; GDH-TPI coupled enzyme counterscreen; inhibition, % at 1 µM; 5,600 tested, 81% active; AID 652141, 2013; in the data active = inhibition above about 10%
Starred values were filed as active, the others as inactive; i = inactive; · = no result shown; + = active, no number. Shown are actives, neighbours in structure and some others; about 3% of the full set was active somewhere. Rule as the data show it, unless noted: active = inhibition above about 27%; inactive = the rest.

SMILES	GDH-TPI counter-1	Mtb FBA inh	Mtb BioA inh	BH1578 lux ind	Mtb FBA confirm	GDH-TPI counter-2
C=CCOC(=O)Nc1c(C(=O)OC)[nH]c2ccc(Cl)cc12	17.4	40.4*	0.0	i	0.1	-3.0
CCCCC1OC23CCCCC2C(C#N)(C(=N)O3)C1(C#N)C#N (stereo unspecified)	-11.2	42.3*	·	i	-2.3	2.8
CCc1ccccc1NC(=O)CNC(=O)c1cc(C2CC2)nc2c1cnn2C(C)C	4.8	37.3*	-0.6	i	+	+
CC(C)Nc1ccc(Nc2ccnc3cc4ccccc4cc23)cc1	-1.3	-1.5	·	-0.2	·	·
COc1ccc(-c2cc(=O)c3ccc(O)cc3o2)cc1OC	25.0	54.3*	-2.2	-0.3	6.3	3.6
COc1ccccc1C(=O)Nc1ccc2c3c(cccc13)CC2	1.8	3.4	-0.6	-0.3	·	·
CCOc1nc(-c2ccc(OC)cc2)ccc1-c1noc(C)n1	8.9	76.2*	·	i	91.7*	77.6*
CCN(CC)CCCNC(=O)c1cc2c(Cl)nc3ccccc3c2s1	9.3	1.6	·	-0.3	·	·
CCc1cc(=O)oc2cc(C)cc(OCC(=O)NCc3ccccn3)c12	0.0	83.5*	0.6	-0.4	196.2*	143.8*
Cc1cccn2c(=O)c(C=NCCO)c(NCc3ccco3)nc12	25.0	39.0*	0.5	-0.6	+	+
CC1CCCC(C)N1CC(O)COC1CCC(C(C)(C)C)CC1 (stereo unspecified)	-6.4	28.6*	-3.3	0.7	112.0*	98.1*
O=C(O)c1ccc2c(c1)-c1nc3ccccc3n1C2=O	-0.9	51.4*	-1.1	-0.3	43.6*	36.3*
C[C@@H]1CCCCO[C@@H](CN(C)Cc2ccccc2)[C@@H](C)CN([C@H](C)CO)C(=O)c2cc(NC(=O)Nc3ccccc3)ccc2O1	·	·	-0.1	·	·	·
CC(=O)Nc1cc2nn(-c3ccccc3)nc2cc1C	19.1	89.7*	-1.3	-0.8	199.8*	159.4*
c1csc(-c2cn3ccc4ccccc4c3n2)c1	5.1	46.8*	·	-1.2	-3.7	-1.7
COc1cccc(-c2nnc(-c3ccco3)o2)c1	6.9	61.5*	-2.6	i	+	+
CC(C)NC(=O)N(C)C[C@@H]1Oc2ccc(NS(=O)(=O)c3ccc(F)cc3)cc2C(=O)N([C@H](C)CO)C[C@H]1C	·	·	-2.9	·	·	·
Cc1ccc(-c2nc3ncccn3c2NC(=O)C2CC2)cc1	6.9	62.6*	-0.8	-0.2	35.6*	10.4*
N/C(=N\OC(=O)/C=C/c1ccccc1)c1ccccn1	9.3	-4.4	9.9	-0.3	·	·
O=C(C[C@@H]1CC[C@@H](NC(=O)c2ccncc2)[C@@H](CO)O1)NCC1CC1	·	·	-1.7	·	·	·
C/C=C/c1cnc2c(c1)C(=O)N([C@H](C)CO)C[C@@H](C)[C@H](CN(C)C(=O)c1ccc3c(c1)OCO3)O2	·	·	15.0	·	·	·
C=CCn1c(-c2cc3cccc(OC)c3o2)n[nH]c1=S	9.6	43.8*	·	-1.1	102.1*	71.7*
C=CCn1c(SCC(=O)N(CC)C2CCS(=O)(=O)C2)nc2cc(C(=O)O)ccc2c1=O (stereo unspecified)	4.8	32.2*	5.1	i	111.0*	89.2*
CCN(CC)CCCN(Cc1cc2cc3c(cc2[nH]c1=O)OCO3)C(=S)Nc1ccccc1	12.7	10.5	1.1	i	·	·
COc1ccc(C/C(N)=N/OC(=O)c2cccs2)cc1	-4.1	-1.9	·	i	·	·
SMILES	GDH-TPI counter-1	Mtb FBA inh	Mtb BioA inh	BH1578 lux ind	Mtb FBA confirm	GDH-TPI counter-2
Cc1noc(C)c1NC(=O)N(C)C[C@H]1Oc2cc(C#CCC3CCCC3)ccc2S(=O)(=O)N([C@H](C)CO)C[C@H]1C	·	·	0.8	·	·	·
CO[C@H]1CN(C)C(=O)c2cc(NC(=O)C3CC3)ccc2OC[C@@H](C)N(CC2CC2)C[C@H]1C	·	·	-2.0	·	·	·
CCCC#Cc1cnc2c(c1)C(=O)N([C@@H](C)CO)C[C@@H](C)[C@@H](CN(C)C(=O)CN1CCOCC1)O2	·	·	0.5	·	·	·
COc1ccc(CN(C)C[C@@H]2OCCCC[C@@H](C)Oc3ccc(NC(=O)c4ccccc4)cc3C(=O)N([C@@H](C)CO)C[C@H]2C)cc1	·	·	-2.2	·	·	·
CC(=O)c1sc(Nc2nc3ccc(F)cc3s2)nc1C	4.4	27.2*	3.9	i	+	161.4*
COc1ccc(CN(C)C[C@H]2OCCCC[C@H](C)Oc3ccc(NC(=O)Nc4cccc5ccccc45)cc3C(=O)N([C@H](C)CO)C[C@H]2C)cc1	·	·	-2.2	·	·	·
CN(Cc1cccc(F)c1)C(=O)C1CC(=O)N(c2ccc3c(c2)OCCO3)C1 (stereo unspecified)	1.3	35.1*	3.0	-0.4	+	+
COc1ccc(-c2nc(C(=O)NCC3CCCO3)cc3c2[nH]c2ccccc23)cc1 (stereo unspecified)	9.0	29.6*	-2.6	-0.5	+	+
COc1ccc2cc(C(=O)C3CCCN(C(=O)c4cnn(C(C)C)c4)C3)ccc2c1 (stereo unspecified)	13.5	105.0*	2.9	-0.9	49.6*	39.3*
Cc1nc2c3cnn(-c4ccc(C)c(C)c4)c3ncn2n1	6.6	38.1*	·	i	118.6*	96.0*
COc1ccc(CN2[C@@H]3CN(C(=O)C4CC4)c4ccccc4[C@@H]3[C@@H]2CO)cc1	·	·	2.1	·	·	·
O=C(O)c1ccc(-c2ccccc2)[nH]c1=O	18.7	105.6*	-2.1	i	+	+
COC(=O)c1c(C(=O)OC)n(CCCN)c2ccc(C)cc12	1.2	98.4*	0.1	i	99.7*	63.1*
CCC(=O)/C=C1\Sc2ccc(OC)cc2N1CCO	30.3	-3.5	1.0	i	·	·
CN1CCN(C(=O)[C@H]2[C@H](CO)[C@H]3Cn4c(ccc(-c5cccnc5)c4=O)[C@H]3N2CC2CC2)CC1	·	·	-0.8	·	·	·
O=C(Nc1cccc(C(=O)O)c1)/C(=C/c1ccc2c(c1)OCO2)NC(=O)c1cccc(Br)c1	20.2	6.9	·	-0.4	·	·
